This is a sample that favours compounds with a hit; in the whole collection about 21% have one here.
AMA1-RON2 inh: inhibitors of Plasmodium falciparum AMA1-RON2 interaction; AlphaScreen AMA1-biotinylated RON2 peptide binding; Potency, µM (series often up to 58.2 µM), hits mostly inhibitors; 0.2% of 360,000 active; AID 720542; also: nearly all actives have a fitted effect of over 45% in size
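AMA1 (3D7) with his tag at 25 nM final met compounds first, then biotinylated RON2 peptide at 25 nM; detection used donor plus acceptor beads, 10 µg/mL apiece, read by AlphaScreen after 30 min at room temperature.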
Pf growth 48h: P. falciparum growth inhibition at 48 hours (one generation); 5.9% of 310,000 active; P. falciparum luciferase growth in erythrocytes, 48 h; Potency, µM (doses to about 28.7 µM), hits mostly inhibitors
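Parasite viability was followed by luminescence of a genomically integrated firefly luciferase. Cultures held 0.1% parasitemia at 2% hematocrit (final), incubated under 5% CO2 at 37 C.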
Pf growth 96h: P. falciparum growth inhibition at 96 hour, primary screen for plastid delayed-death inhibitors; 6.9% of 320,000 active; AID 504834; Potency, µM (doses to about 28.7 µM), actives largely listed as inhibitors; P. falciparum luciferase reporter growth, 96 h
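Parasite growth measured via integrated firefly luciferase reporter in P. falciparum. Infected erythrocytes at 2% hematocrit, 0.05% parasitemia final were treated 96 hours at 37 C under 5% CO2, and luminescence was read.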
CHX counter: counter-screen hit for Shiga toxin inhibitors, cycloheximide | 12% of 300,000 active | AID 2314 | cell reporter, cycloheximide protein synthesis inhibition counterscreen | max response, %; in the data active = max response mostly above about 13%, no sharp cut-off; inactive = mostly below about 14%; also: read at 38.3 µM for the half of the compounds with a filed dose
HCV inh: blocks hepatitis C virus. Huh7.5.1 HCVcc-Cre infection, luciferase reporter, 44 h. Potency, µM (top dose mostly 41.8 µM), actives largely listed as inhibitors. 3.4% of 340,000 active. AID 651820
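Seed cells (1,000/well) for 4 h; treat with compound and infect with HCVcc-Cre, moi about 0.5. Incubate 44 h, then detect luciferase activity.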
Shiga toxin inh: Shiga toxin inhibition. Vero cells, Shiga toxin protein synthesis inhibition reporter. inhibition, % at 38.7 µM. 9.2% of 290,000 active. AID 2315; in the data active = inhibition mostly above about 28%, no sharp cut-off; inactive = mostly below about 43%
Each line names hits and unclear results; the compound was inactive in the other large screens; ! = repeats disagree. Unless noted, calls follow the shape of the dose curve; as a rule, active = well fitted curve in the direction sought with a large enough effect; inconclusive = small, poorly fitted or top-dose-only effect, or another doubt; inactive = no such curve, though single readings can be large; an effect the other way counts as inactive or inconclusive.

COC(=O)c1cccc(C23CC4(C2)[C@H](CN(Cc2ccc(-c5ccccc5)cc2)[C@@H]4c2ccccc2)C3c2ccccc2)c1 (some centres not stated)	Pf growth 48h 11.7µM, Pf growth 96h 1.65µM
Cc1ccc(C2(C)NC(=O)N(CC(=O)Nc3ccc(-c4nc5ccc(C)cc5s4)cc3)C2=O)cc1 (configuration not stated)	CHX counter 54, HCV inh inconclusive, Shiga toxin inh 85
COc1cccc(Nc2nc(Nc3ccc(Cl)c(C(=O)O)c3)nc(C)c2[N+](=O)[O-])c1	none (no result: CHX counter, Shiga toxin inh)
C=C(Br)Cn1c(CC)nc2ccccc21	Pf growth 96h inconclusive
CCC(C)NC(=O)c1cn(-c2cccc(C)n2)cn1 (configuration not stated)	CHX counter 20, Shiga toxin inh 53
COc1cccc(Nc2nc(-c3ccccc3)nc3ccccc23)c1	HCV inh 10µM
COC(=O)c1ccc(C)cc1C1CN=NC12Cc1cc(C)ccc1C2=O (configuration not stated)	HCV inh inconclusive (no result: Pf growth 48h, Pf growth 96h, CHX counter, Shiga toxin inh)
COc1ccc2[nH]c3c(c2c1)CN(C)CC3	none
COC(=O)C1=C(c2ccc(-c3ccccc3)c(F)c2)C[C@@H]2CC[C@H]1N2C(=O)N1CCCC1	Pf growth 48h 15µM, Pf growth 96h inconclusive, HCV inh 2.8µM (no result: CHX counter, Shiga toxin inh)
Cc1onc(-c2c(F)cccc2Cl)c1C(=O)Nc1nnc(C(F)(F)F)s1	Pf growth 96h 10µM, HCV inh inconclusive
CCc1cccc(NC(=O)c2cccc3c2C(=O)N(C2CCCCC2)C3)c1	Pf growth 48h inconclusive, Pf growth 96h inconclusive
CC(=O)NC1=NN(C(C)=O)C(C)(c2ccco2)S1 (configuration not stated)	Pf growth 48h inconclusive, CHX counter 43, Shiga toxin inh 59
CC1(c2ccc([N+](=O)[O-])cc2)CC(C)(C)N(C(=O)c2ccccc2)c2ccccc21 (configuration not stated)	Pf growth 96h inconclusive (no result: AMA1-RON2 inh)
C[C@@H]1CN([C@@H](C)CO)C(=O)CCCn2nncc2CO[C@@H]1CN(C)S(=O)(=O)c1ccc(Oc2ccccc2)nc1	none (no result: Pf growth 48h, Pf growth 96h, CHX counter, HCV inh, Shiga toxin inh)
COc1ccc(-c2c(NC(=O)c3ccco3)oc3ccccc3c2=O)cc1OC	Pf growth 96h inconclusive
COc1ccc2[nH]c3c(c2c1)CCN=C3C	Pf growth 48h 9.3µM, Pf growth 96h inconclusive, HCV inh 2.8µM (no result: CHX counter, Shiga toxin inh)
N#C/C(=C\c1ccc(O)cc1)c1nc2ccccc2o1	CHX counter 37, Shiga toxin inh 117
O=C(Nc1cccc(F)c1)c1ccc2ncsc2c1	CHX counter 49, Shiga toxin inh 105
CSc1ncnc2c1cnn2-c1ccc(C)cc1C	CHX counter 35, Shiga toxin inh 140
N#Cc1cc(NC(=O)c2ccc(F)cc2)c(=O)n2c1[nH]c1ccccc12	Pf growth 96h inconclusive (no result: AMA1-RON2 inh, HCV inh)
CCOc1cc(C(=O)OC(C(=O)NC(=O)NC)c2ccccc2)ccc1OCC(=O)N1CCOCC1 (configuration not stated)	none (no result: Pf growth 48h, Pf growth 96h, CHX counter, Shiga toxin inh)
COc1ccc2c(C(=O)c3ccc(Cl)cc3)n(CCCC(N)=O)[n+]([O-])c2c1	Pf growth 48h 9.3µM, Pf growth 96h inconclusive (no result: CHX counter, Shiga toxin inh)
CCc1ccc2[nH]c(=O)c(CN(CCN(C)C)C(=S)NCc3ccco3)cc2c1	Pf growth 48h inconclusive
O=c1cc(N2CCCCC2)c(-c2ccccc2)nn1Cc1ccc(F)cc1	Pf growth 48h inconclusive, Pf growth 96h 13µM, HCV inh inconclusive
O=C(Nc1ccccc1F)c1ccc2ncsc2c1	CHX counter 61, Shiga toxin inh 149
CC(C)c1cccc(C(C)C)c1OCCn1ccnc1	Pf growth 48h 13µM
CC1C(=O)N(Cc2cn(CC3CCCCC3)nn2)CCS(=O)(=O)N1Cc1ccc(-c2ccc(Cl)cc2)cc1 (configuration not stated)	none (no result: Pf growth 48h, Pf growth 96h, CHX counter, HCV inh, Shiga toxin inh)
Cc1c(C(=O)N2CCOCC2)sc(NC(=O)CCl)c1C#N	Pf growth 48h 2.1µM
Cc1ccc2c(c1)N(C(=O)CSc1nncn1C)C(C)(C)c1ssc(=S)c1-2	AMA1-RON2 inh inconclusive, Pf growth 48h inconclusive, HCV inh 10µM (no result: Pf growth 96h)
CCOC(=O)c1ccc(N=c2sc(C(=O)OC)cc(=O)n2Cc2ccco2)cc1	Pf growth 48h inconclusive, Pf growth 96h inconclusive, HCV inh 22µM
Cc1cncc(NCc2cccc(Cl)c2)n1	none (no result: Pf growth 48h, Pf growth 96h, CHX counter, HCV inh, Shiga toxin inh)
O=C1CC(c2ccccc2)CC(O)=C1C=NCc1ccc(Cl)c(Cl)c1 (configuration not stated)	Pf growth 96h inconclusive
O=C(Nc1ccc(C(=O)N2CCOCC2)cc1)c1ccccc1	none (no result: Pf growth 48h, Pf growth 96h, CHX counter, Shiga toxin inh)
CCCCCOC(=O)c1cc(=O)[nH]c2ccccc12	none
O=C(Nc1ccc(Cl)c(C(F)(F)F)c1)NC1CC2CCCC(C1)N2Cc1ccccc1 (configuration not stated)	Pf growth 48h inconclusive, Pf growth 96h inconclusive, HCV inh 25µM
Cc1ccc(NC(=O)COC(=O)c2ccc(CN3CCCC3=O)cc2)c(Cl)c1	none (no result: CHX counter, Shiga toxin inh)
COc1ccccc1OCc1ccc(C(=O)N(C)C)o1	Pf growth 48h inconclusive, CHX counter 25, HCV inh inconclusive
COc1ccc(C(=O)c2c3ccc(C(F)(F)F)cc3[n+]([O-])n2CCCN)cc1	Pf growth 48h 12µM, Pf growth 96h inconclusive (no result: CHX counter, Shiga toxin inh)
COc1ccc(NC(=S)Nc2ccccn2)c(OC)c1	CHX counter 35, HCV inh 11µM, Shiga toxin inh 120
COc1cc(C(=O)Nc2nccs2)ccc1OCc1c(C)noc1C	Pf growth 48h inconclusive
C[C@H](CO)N1C[C@H](C)[C@@H](CN(C)Cc2ccc3cccnc3c2)OCc2cnnn2CCCC1=O	none (no result: Pf growth 48h, Pf growth 96h, CHX counter, HCV inh, Shiga toxin inh)
CCCNC(=O)c1cc(C2CCCCN2S(C)(=O)=O)on1 (configuration not stated)	none (no result: Pf growth 48h, Pf growth 96h, CHX counter, HCV inh, Shiga toxin inh)
CN1OC(COC(=O)c2ccccc2)CC1c1ccccc1 (configuration not stated)	CHX counter 41, Shiga toxin inh 94
CSc1nccc(N2CCN(c3ccc(F)cc3)CC2)n1	AMA1-RON2 inh inconclusive, Pf growth 48h inconclusive, Pf growth 96h 11.7µM, HCV inh inconclusive
O=C(NNC(=O)c1sccc1-n1cccc1)Nc1ccc(F)cc1	Pf growth 48h inconclusive
CCCOc1ccc(F)cc1-c1cc(C(=O)Nc2ccccc2)[nH]n1	none (no result: Pf growth 48h, Pf growth 96h, CHX counter, HCV inh, Shiga toxin inh)
CC(C)Cc1nc(N2CCNCC2)c(C#N)c2c1CCC2	Pf growth 48h inconclusive, HCV inh 3.2µM
